This is a sample that favours compounds with a hit; in the whole collection about 2.3% have one here.
MEKK2mut PB1 HTS: signal of MEK5 binding to mutant human MEKK2 PB1 domain | percent response, % at 10 µM | bead flow cytometry, Alexa488-MEK5 binding to MEKK2 mutant | 290,000 compounds, 0.35% hits | AID 1530; in the data active = percent response above about 24%, passing the limit was not always enough
MEKK2 WT-MEK5: raises or lowers MEK5 binding to wildtype human MEKK2 PB1 domain | 290,000 compounds, 1.1% hits | Q9Y2U5 | bead flow cytometry, Alexa488-MEK5 binding to MEKK2 WT; actives lie on both sides | binding response (% of control), % at 10 µM; in the data active = binding response below about 67% or above about 130%; inconclusive = no clear call, values can overlap the other calls; inactive = in between
MEKK3 PB1 HTS: modulators (inhibitors or enhancers) of MEK5 binding to human MEKK3 PB1 domain; Q99759; bead-based flow cytometry, Alexa488-MEK5 binding to MEKK3; actives lie on both sides; 0 = blocked by unlabeled MEK5, 100 = vehicle; binding response (% of control), % at 10 µM; 290,000 compounds, 1.4% hits; AID 1529;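 active = binding response more than 3 SD above or below the average of its plate-row segment, actives on both sides; inconclusive = wells at one plate position flagged as instrument error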;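 also: Alexa488 bead fluorescence after subtracting the streptavidin-only scavenger bead signal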
Target sequence (Q99759 whole entry, looked up, the tested form may be a part): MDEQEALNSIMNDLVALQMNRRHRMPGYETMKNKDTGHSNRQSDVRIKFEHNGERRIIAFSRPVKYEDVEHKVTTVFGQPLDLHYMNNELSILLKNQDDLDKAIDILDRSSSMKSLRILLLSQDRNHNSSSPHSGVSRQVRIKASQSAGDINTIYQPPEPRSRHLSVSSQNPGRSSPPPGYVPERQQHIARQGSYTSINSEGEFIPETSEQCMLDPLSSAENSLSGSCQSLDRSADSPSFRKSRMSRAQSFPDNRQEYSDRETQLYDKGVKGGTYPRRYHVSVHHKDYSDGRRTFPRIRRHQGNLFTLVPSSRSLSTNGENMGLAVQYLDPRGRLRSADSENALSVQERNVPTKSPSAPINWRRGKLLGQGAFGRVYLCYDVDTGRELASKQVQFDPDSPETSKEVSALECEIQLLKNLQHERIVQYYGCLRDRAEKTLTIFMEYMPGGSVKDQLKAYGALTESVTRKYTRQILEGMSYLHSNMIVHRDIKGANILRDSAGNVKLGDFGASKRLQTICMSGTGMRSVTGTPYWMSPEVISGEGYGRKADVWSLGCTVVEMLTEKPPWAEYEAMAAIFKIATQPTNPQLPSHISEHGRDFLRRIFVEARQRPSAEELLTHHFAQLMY
UBC13 inh: human UBC13 polyubiquitination inhibition | 330,000 compounds, 0.47% hits | UBC13 polyubiquitin chain formation, TR-FRET | AID 485273 | P61088 | inhibition, % at 20 µM; in the data active = inhibition above about 45%, passing the limit was not always enough; inconclusive = no clear call, values can overlap the other calls
Casp3 UBC13 ctr: counter-screen for UBC13 inhibitors: human caspase-3 inhibition; shares compounds with UBC13 inh; Recombinant caspase-3, Caspase-Glo 3/7 luminescence, 60 min; inhibition, % at 20 µM; 1,400 compounds, 4% hits;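 active = mean inhibition across replicates above about 26%, limit read from the data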;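 also: plate controls were DMSO with caspase-3 for no effect and DMSO wells lacking enzyme for full effect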
UBC13 confirm: human UBC13 polyubiquitin inhibition, confirmed; UBC13 polyubiquitination, TR-FRET, biochemical; 1,400 compounds, 68% hits; shares compounds with UBC13 inh; inhibition, % at 10 µM; in the data active = inhibition above about 45%; inconclusive = no clear call, values can overlap the other calls
* marks the source's active call; other numbers are inactive results; ? = inconclusive; nt = no result shown; [ ] = remark or other dose.

SMILES	MEKK2mut PB1 HTS	MEKK2 WT-MEK5	MEKK3 PB1 HTS	UBC13 inh	Casp3 UBC13 ctr	UBC13 confirm
O=C(NCc1ccccc1)C(c1ccc(F)cc1)N(C(=O)c1csnn1)c1ccccc1 (centres undefined)	-5	96	102	-4	nt	nt
O=C(Nc1ccc(C2=NCCN2)cc1)c1ccc(C(=O)Nc2ccc(C3=NCCN3)cc2)c(Cl)c1	31*	149*	72*[inhibitor]	104*	0	118*
COC(=O)CCC(=O)OC1(C)C(=O)C2=CN(Cc3ccc(OC)cc3)C(c3ccc(OC)cc3)=CC2=C(Br)C1=O (centres undefined)	11	nt	59	-85	nt	nt
O=C(COC(=O)c1cc(Br)ccc1O)Nc1cccnc1Cl	nt	nt	nt	47*	0	?
Cc1cc(C)nc(SCC(=O)NCc2ccco2)n1	19	104	104	-1	nt	nt
CCn1c(=O)cc(C(F)(F)F)[nH]c1=S	2	105	101	55*	-1	?
COC(=O)C1=NN(C(C)=O)C2(CC(=O)N(c3cccc(C)c3)C2=O)C1 (centres undefined)	1	108	116	-7	nt	nt
CCC(C)(C)NC(=O)C(c1ccc(C)o1)N(Cc1ccc2c(c1)OCO2)C(=O)c1snc(C(N)=O)c1N (centres undefined)	-1	93	97	78*	-3	86*
CCOc1ccc(NC(=O)c2c(N)n(C)c(=O)[nH]c2=O)cc1	0	101	98	2	nt	nt
Cc1cc(C)c(CN2CCC(n3nccc3NC(=O)C3CCOC3)CC2)cc1C (centres undefined)	9	118	106	1	nt	nt
O=C(Nc1ccc(Cl)cn1)c1ccc2nccnc2c1	7	108	104	-19	nt	nt
CCNC(=S)N=Nc1c(O)[nH]c2ccc(C(C)C)cc12	2	102	107	90*	1	88*
COc1ccc(C(=O)NC2CCCc3c2cnn3-c2cc(F)cc(F)c2)c(OC)c1OC (centres undefined)	1	100	100	9	nt	nt
CC(C)(C)c1ccc2c(c1)C(=O)c1ccccc1C2=O	27	132	107	54*	96*	19
CCNC(=O)NC(=O)CSc1cccc(C(F)(F)F)c1	3	102	104	-1	nt	nt
COc1cc(OC)c2c(-c3ccccc3)cc(=O)oc2c1C(CC(=O)N1CCN(c2ccccc2)CC1)c1ccc(N(C)C)cc1 (centres undefined)	-14	85	89	-27	nt	nt
CC1(C)Cc2c(sc(NC(=O)COc3ccc(Cl)cc3Cl)c2C(N)=O)C(C)(C)N1	10	129	107	74*	-1	109*
CC(=O)N1CC(C)Sc2ccc(S(=O)(=O)NCCc3ccccc3)cc21 (centres undefined)	5	107	99	-5	nt	nt
NCCCn1c(C(=O)c2cc(Cl)c(N)c(Cl)c2)c2ccc(C(F)(F)F)cc2[n+]1[O-]	nt	nt	nt	103*	1	111*
CN(C)CCCNC(=S)NCC(c1ccc(Cl)cc1Cl)c1c[nH]c2ccccc12 (centres undefined)	73*	223*	110	60*	2	88*
CC(C)CC(C(=O)NC(C)(C)C)N(Cc1cccs1)C(=O)c1snc(C(N)=O)c1N (centres undefined)	-2	103	108	65*	-2	67*
O=C(Nc1nnc(-c2ccc(Cl)cc2)o1)c1ccc(N2C(=O)CCC2=O)cc1	-2	100	101	-29	nt	nt
CCOc1ccc2nc(NC3=NC(C)(C)C=C(C)N3)nc(C)c2c1	21	128	107	57*	2	64*
Cc1ccc2[nH]c(=O)c(NC(N)=S)nc2c1	6	108	98	71*	-2	85*
CCC(=O)NC(c1cc(Cl)c2ccccc2c1O)C1CC1 (centres undefined)	nt	nt	nt	84*	-1	72*
SMILES	MEKK2mut PB1 HTS	MEKK2 WT-MEK5	MEKK3 PB1 HTS	UBC13 inh	Casp3 UBC13 ctr	UBC13 confirm
CCOc1ccc(C(C(=O)NCC2CCCO2)N(C(=O)c2snc(C(N)=O)c2N)c2ccc3c(c2)OCCO3)cc1 (centres undefined)	-2	97	99	69*	2	64*
CC(C)C(=O)NC(=S)N(Cc1ccccc1)Cc1ccccc1	-2	101	101	21	nt	nt
O=C(c1ccc(Cl)cc1)C1CCN(Cc2ccccc2)CC1	5	110	101	12	nt	nt
CC(=O)n1cc([C@@H]2C=C(C(=O)O)O[C@H](OCc3ccc(CO)cc3)C2)c2ccccc21	2	105	91	-5	nt	nt
CC(/C=N/NC(=O)c1sc(N)nc1C)=C\c1ccccc1	0	103	108	85*	43*	96*
O=C1OCCN1C(=O)[C@H]1[C@H](c2ccc(Cl)cc2)C(c2cccc(Cl)c2)=NN1c1ccccc1	-5	87	86	50*	-2	?
C#CCOCCOCCOCCNc1nc(N2CCN(C(=O)[C@H](CCCCN)n3cc([C@@H](N)CC(N)=O)nn3)CC2)nc(N2CCN(C(=O)[C@H](CCCCN)n3cc([C@@H](N)CC(N)=O)nn3)CC2)n1	nt	nt	nt	108*	-2	111*
Nc1ccccc1C(=O)NNC1=C(C(=O)C(F)(F)F)CCC1	4	106	103	-2	nt	nt
Cc1ccc2nc(SCC(=O)NCc3ccco3)c(C#N)cc2c1	-1	90	98	-1	nt	nt
CN1CCC(N(C)C(=O)/C=C/c2cn(-c3ccccc3)nc2-c2cccs2)CC1	-6	112	59	46*	0	44
Cc1sc2ncnc(NC3CCN(Cc4ccccc4)CC3)c2c1C	-5	89	91	3	nt	nt
CC(CCN1CCN=C1Nc1ccccc1)c1ccccc1 (centres undefined)	11	105	102	-4	nt	nt
COc1cccc(C(=O)NC2(C(F)(F)F)N=C3SCCN3C2=O)c1 (centres undefined)	1	102	100	13	nt	nt
Clc1ccc(OCCOCCN2CCc3ccccc3C2)c(Cl)c1	26	123	104	27	nt	nt
N#Cc1sc2nc(-c3cccs3)cc(-c3ccc(F)cc3)c2c1N	-1	88	104	59*	-2	34
CCn1c(=O)cc(SCC(=O)N2CCN(Cc3ccc4c(c3)OCO4)CC2)c2ccccc21	8	113	104	61*	-2	?
C=CCn1c(=O)c(C(=O)Nc2ccccc2S(N)(=O)=O)c(O)c2ccccc21	-9	87	94	46*	2	10
COc1cc(Cl)ccc1S(=O)(=O)n1nc(C)cc1C	0	95	95	4	nt	nt
CC(=O)Nc1ccc(NC(=O)c2nc(S(=O)(=O)Cc3ccccc3)ncc2Cl)cc1	4	104	105	47*	-4	45*
CCOC(=O)C1(CCOc2ccccc2)CCN(Cc2cccc3c2OCO3)CC1	3	115	106	9	nt	nt
COc1ccc(C2CC(=O)c3cnc(NC(=O)c4ccccc4)nc3C2)cc1OC (centres undefined)	6	107	105	-8	nt	nt
